Test results taken from PubChem BioAssay.
Calls of active or inactive are those of the source. Unless noted, the rule behind the calls is not given here.

Experiments:
[1] = inhibition of Brca1/Bard1 split-luciferase complementation, confirmation, counter-screen for Mdm2/MdmX interaction inhibitor project, luminescence, single concentration (AID 504668); conditions: Brca1/Bard1 bimolecular luciferase complementation counterscreen, at 8 µM, stronger effect = higher value
[2] = inhibitors of PAF-induced NFkB signaling in CF airway cells, dose response, cell-based, uHTS hits, panel, cytotoxicity readout (AID 624344); conditions: CF bronchial epithelial cells, PAF-induced NFkB reporter inhibition, with PAF, run 1; at 79 µM (top of the series) unless noted
[3] = as above; conditions: CF bronchial epithelial cells, PAF-induced NFkB reporter inhibition, with PAF, run 2; at 79 µM (top of the series) unless noted
[4] = molecular target: PEG-3 (UniProt Q6IN02); assay: Peg3 promoter luciferase inhibitors, potency, dose response, cell-based, HeLa, CREF/GAPDH counter-screen panel (AID 624167); conditions: CREF/GAPDH counter-screens; HeLa PEG-Prom luciferase reporter, overnight, run 1, dose range 1, at 100 µM (top of the series) unless noted
[5] = molecular target: PEG-3 (UniProt Q6IN02); assay: as above; conditions: CREF/GAPDH counter-screens; HeLa PEG-Prom luciferase reporter, overnight, run 2, dose range 1, at 100 µM (top of the series) unless noted
[6] = system: Rat fibroblasts (CREF); assay: as above; conditions: CREF/GAPDH counter-screens; run 1, dose range 1, at 100 µM (top of the series)
[7] = system: Rat fibroblasts (CREF); assay: as above; conditions: CREF/GAPDH counter-screens; run 2, dose range 1, at 100 µM (top of the series)
[8] = molecular target: Tumor necrosis factor receptor superfamily member 10B (Homo sapiens) (UniProt O14763); assay: caspase-8 TRAIL sensitization, hit retest, confirmation, cell-based, NB7+caspase-8, with/without TRAIL, luminescence panel (AID 651596; in the data active = activity above about 50%); conditions: NB7 neuroblastoma + caspase-8, TRAIL sensitization, luminescence viability, with TRAIL, mean of runs, at 10 µM, stronger effect = higher value
[9] = as above; conditions: NB7 neuroblastoma + caspase-8, without TRAIL, luminescence viability, without TRAIL, mean of runs, at 10 µM

Sequence of Tumor necrosis factor receptor superfamily member 10B (Homo sapiens) (O14763 whole entry, looked up): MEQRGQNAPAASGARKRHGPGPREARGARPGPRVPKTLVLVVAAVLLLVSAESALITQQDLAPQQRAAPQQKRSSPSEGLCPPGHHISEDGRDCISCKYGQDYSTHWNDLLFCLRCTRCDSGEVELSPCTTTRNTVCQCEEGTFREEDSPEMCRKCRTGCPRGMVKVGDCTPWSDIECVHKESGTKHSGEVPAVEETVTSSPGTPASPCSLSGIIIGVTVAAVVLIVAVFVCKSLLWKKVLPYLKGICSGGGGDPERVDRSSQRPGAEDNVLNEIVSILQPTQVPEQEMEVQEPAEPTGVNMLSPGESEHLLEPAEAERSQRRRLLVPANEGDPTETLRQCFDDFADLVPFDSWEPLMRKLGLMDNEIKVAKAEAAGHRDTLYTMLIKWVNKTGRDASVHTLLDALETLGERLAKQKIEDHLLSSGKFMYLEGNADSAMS
Sequence of PEG-3 (Q6IN02 whole entry, looked up): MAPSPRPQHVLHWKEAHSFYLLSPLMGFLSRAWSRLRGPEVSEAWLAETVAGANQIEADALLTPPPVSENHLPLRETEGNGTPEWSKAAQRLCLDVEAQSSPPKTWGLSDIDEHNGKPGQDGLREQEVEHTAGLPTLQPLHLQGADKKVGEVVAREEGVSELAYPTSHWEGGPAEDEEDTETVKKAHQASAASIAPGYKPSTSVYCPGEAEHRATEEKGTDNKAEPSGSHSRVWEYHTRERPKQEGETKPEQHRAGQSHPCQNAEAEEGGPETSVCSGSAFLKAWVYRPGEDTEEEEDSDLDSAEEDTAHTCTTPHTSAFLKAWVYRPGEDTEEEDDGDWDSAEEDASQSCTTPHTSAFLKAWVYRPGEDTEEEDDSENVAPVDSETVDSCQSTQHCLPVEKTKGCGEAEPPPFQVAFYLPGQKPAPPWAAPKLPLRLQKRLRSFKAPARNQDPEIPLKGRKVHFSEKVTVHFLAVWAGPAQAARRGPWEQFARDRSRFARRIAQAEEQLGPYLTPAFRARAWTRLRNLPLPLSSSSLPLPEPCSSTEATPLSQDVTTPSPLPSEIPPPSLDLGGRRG

Compound | inhibition [1] | inhibition [2] | inhibition [3] | inhibition [4] | inhibition [5] | inhibition [6] | inhibition [7] | activity [8] | activity [9]
Nc1ncnc(NCc2ccc(F)cc2)c1[N+](=O)[O-] | 27% (active) | 99% | 98.9% |  |  |  |  |  | 
C=CCc1cccc(/C=N/NC(=O)C(C)Nc2cccc(C)c2)c1O (stereo not given) | 34.9% (active) |  |  | 60.8% | 62% | 39.7% | 47.8% |  | 
CCOc1cc(Br)c(Br)c(C=Nc2ccc(NC(C)=O)cc2)c1O | 33.1% (active) | 105% | 115% |  |  |  |  |  | 
CCCC(=O)NC(c1ccc(N(C)C)cc1)c1ccc2cccnc2c1O (stereo not given) | 29.9% (active) |  |  | 24.4% | 78.2% [run 2, dose range 1, at 50 µM] | 42.3% | 43.5% |  | 
O=C(/C=C/Nc1ccccc1Br)c1ccccn1 | 24% (active) |  |  | 96.6% | 99.5% | 97.6% | 98.9% |  | 
O=C(Nc1ccc([N+](=O)[O-])cc1)C(=O)Nc1cccc(C(=O)O)c1 | 31% (active) |  |  | 92.5% | 95% | 97.5% | 96.8% |  | 
Cc1cnc(NC(=O)c2ccc3c(c2)OCCO3)s1 | 28.6% (active) |  |  | 98.1% | 97% | 100% | 99.6% | 98.2% | 98.5%
CN(C(=O)OC(C)(C)C)c1ccc(-c2nc3ccccc3s2)cc1 | 24.8% (active) |  |  | 96.5% | 98.2% |  |  | 92.6% | 91.2%
COc1ccc(C(=O)O/N=C(\N)c2ccccn2)cc1 | 24.2% (active) |  |  | 99.1% | 101% | 98.2% | 99.2% |  | 
COC1(OC)C=CC(=O)C=C1NC(=O)c1ccccc1OC(C)=O | 35.6% (active) | 101% | 113% |  |  |  |  |  | 
Cc1ccc2nc(-c3ccccc3)cn2c1 | 32.2% (active) |  |  | 97.5% | 99% | 100% | 99.1% | 94% | 93.9%
Cc1cc(NC(c2ccc(Cl)cc2)c2ccc3cccnc3c2O)no1 (stereo not given) | 27.4% (active) |  |  | 37.1% | 87.1% | 37.2% | 44.8% |  | 
COC(=O)Cc1[nH]n(-c2nc3ccccc3s2)c(=O)c1C(C)=Nc1ccc(C)cc1 | 32.2% (active) |  |  | 80.3% | 83.8% | 78.5% | 80.2% |  | 
O=c1c2ccccc2sc2ccc(C#CC3(O)CCCCC3)cc12 | 25.4% (active) |  |  | 99.4% | 98% | 100% | 100% | 97.6% | 97.2%
O=C(CNc1ccccc1)N/N=C/c1c(O)ccc2ccccc12 | 26.6% (active) |  |  | 44.6% | 64.1% | 73.1% | 49.7% |  | 
